The list is not random: actives were taken first. Their share in the collection is about 12%.
HP1b binding inh: HP1-beta chromodomain-methylated histone interaction inhibition. P83916. AlphaScreen HP1-beta / biotin-H3K9me3 peptide binding. Potency, µM (titrated, usually from 114 µM), usual class: inhibitors. 390,000 compounds, 0.56% hits. AID 540317; also: nearly all actives have a fitted effect of over 70% in size
Target sequence (P83916 whole entry, looked up): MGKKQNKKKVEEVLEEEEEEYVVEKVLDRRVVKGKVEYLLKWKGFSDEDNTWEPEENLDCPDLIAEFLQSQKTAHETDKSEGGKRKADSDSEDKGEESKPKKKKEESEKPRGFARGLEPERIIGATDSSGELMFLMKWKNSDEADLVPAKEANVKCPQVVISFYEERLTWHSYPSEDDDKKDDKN
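HP1-beta protein (50 nM final) preincubated 30 min at room temperature with biotinylated H3(1-18)K9me3 peptide (50 nM) in PBS pH 7.4, 0.01% Tween-20, then compound added for 30 min. AlphaScreen streptavidin donor/nickel chelate acceptor beads (10 ug/mL final), 30 min dark, luminescence read.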
G9a inh: inhibitors of human histone lysine methyltransferase G9a. Q96KQ7. G9a H3K9 monomethylation, AlphaScreen, 2 h. Potency, µM (doses to about 102 µM), hits mostly inhibitors. 350,000 compounds, 8.8% hits. AID 504332; also: nearly all actives have a fitted effect of over 75% in size
Target sequence (Q96KQ7 913-1193 limits assumed): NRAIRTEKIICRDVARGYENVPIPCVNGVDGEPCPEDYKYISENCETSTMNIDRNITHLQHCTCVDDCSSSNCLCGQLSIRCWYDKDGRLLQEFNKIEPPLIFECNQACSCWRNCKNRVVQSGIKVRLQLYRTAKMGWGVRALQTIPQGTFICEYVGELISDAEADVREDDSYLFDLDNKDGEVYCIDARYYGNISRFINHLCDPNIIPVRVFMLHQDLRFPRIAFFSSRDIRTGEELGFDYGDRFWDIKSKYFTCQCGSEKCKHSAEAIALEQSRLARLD
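G9a (20 nM) was preincubated 15 min with compound, then reacted 2 h at room temperature with 500 nM biotin-H3K9 peptide and 20 µM SAM. Monomethyl-H3K9 detected by AlphaScreen using anti-H3K9me1 antibody.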
JMJD2A Tudor: blocks the human JMJD2A Tudor domain. 390,000 compounds, 4.4% hits. Potency, µM (top dose mostly 114 µM), most hits filed as inhibitors. AlphaScreen JMJD2A-Tudor / H3K4me3 peptide binding. AID 504339. O75164; also: nearly all actives have a fitted effect of over 50% in size
PLK1 PBD block: blocks phosphopeptide binding to human PLK1 polo-box domain; P53350; Plk1 PBD binding of FITC phosphopeptide, fluorescence polarization; Potency, µM, hits mostly inhibitors; 360,000 compounds, 2.8% hits; also: series mostly up to about 57 µM; nearly all actives have a fitted effect of over 65% in size
BAZ2B inh: inhibitors of human BAZ2B bromodomain. AID 504333. AlphaScreen BAZ2B-H3K14Ac peptide displacement. 360,000 compounds, 4.4% hits. Potency, µM (doses to about 114 µM), hits mostly inhibitors; also: nearly all actives have a fitted effect of over 60% in size
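AlphaScreen luminescence quantifies BAZ2B engagement of H3K14Ac peptide; the protein and biotinylated peptide are both at 50 nM final, buffer PBS pH 7.4 with 0.01% Tween-20, all steps at room temperature.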
Sfp PPTase inh: Sfp phosphopantetheinyl transferase inhibition | Biochemical Sfp PPTase activity, qHTS | Potency, µM, actives largely listed as inhibitors | 310,000 compounds, 3.5% hits;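 also: the enzyme is Sfp with the accession as filed and its product quenches rhodamine fluorescence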
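Compounds were incubated with enzyme (final 15 nM) for 15 min at room temperature before substrate addition started the reaction. Fluorescence at 525 nm excitation, 598 nm emission was recorded immediately and after 30 minutes.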
A number is an active result; [ ] = dose if it differs, or a comment. Calls follow the shape of the dose curve; as a rule, active = well fitted curve in the direction sought with a large enough effect; inconclusive = small, poorly fitted or top-dose-only effect, or another doubt; inactive = no such curve, though single readings can be large; an effect the other way counts as inactive or inconclusive.

Results for CCCCC(=O)N(C)c1c(CC)nc2c(OCc3ccc(C(F)(F)F)cc3)cccn12 ?
PLK1 PBD block: inactive

How did COc1ccc(CCN(C)CC(O)COc2ccc(C(C)=O)cc2OC)cc1OC (stereo not given) do in these assays?
HP1b binding inh: 79µM; G9a inh: 28µM; JMJD2A Tudor: 28µM; PLK1 PBD block: inactive; BAZ2B inh: inactive; Sfp PPTase inh: inactive

How did Clc1ccc(CSc2nnc([C@@H]3CCCN3)o2)cc1Cl do in these assays?
HP1b binding inh: inactive; G9a inh: inconclusive; JMJD2A Tudor: inactive; PLK1 PBD block: inactive; BAZ2B inh: inconclusive; Sfp PPTase inh: inactive

Results for FC(F)(F)c1ccccc1C1=CC(c2ccccc2)n2ncnc2N1 (stereo not given) ?
HP1b binding inh: inactive; JMJD2A Tudor: inactive; PLK1 PBD block: inactive

Results for CCCCCCCCCCOC(=O)Cn1c(COc2ccc(OC)cc2)[n+](C)c2ccccc21 ?
HP1b binding inh: inactive; G9a inh: inconclusive; JMJD2A Tudor: inconclusive; PLK1 PBD block: inactive; BAZ2B inh: inactive; Sfp PPTase inh: 35µM

Results for N#Cc1ccccc1Sc1ccccc1N ?
HP1b binding inh: inactive; G9a inh: inactive; JMJD2A Tudor: inactive; PLK1 PBD block: inactive; BAZ2B inh: inactive; Sfp PPTase inh: inactive

How did NC(N)=N/N=C/c1ccc(OCc2ccccc2)c(OCc2ccccc2)c1 do in these assays?
HP1b binding inh: inconclusive; G9a inh: inconclusive; JMJD2A Tudor: inconclusive; PLK1 PBD block: inactive; BAZ2B inh: 40µM; Sfp PPTase inh: 56µM

Results for Cc1ccc(OCC(=O)N(Cc2ccco2)Cc2ccc(C)o2)cc1 ?
HP1b binding inh: inactive; G9a inh: inactive; JMJD2A Tudor: inconclusive; BAZ2B inh: inactive

Results for CCN=C1NN=C(c2ccc(C)cc2)CS1 ?
HP1b binding inh: inactive; G9a inh: 32µM; JMJD2A Tudor: inactive; PLK1 PBD block: inconclusive; BAZ2B inh: inactive; Sfp PPTase inh: inconclusive

What do the screens show for `O=C(O)c1ccccc1C(=O)NNc1ccc(Cl)cc1`?
HP1b binding inh: inactive; G9a inh: inconclusive; JMJD2A Tudor: inactive; PLK1 PBD block: inactive; BAZ2B inh: inactive; Sfp PPTase inh: inactive

Results for COc1ccc(C2=CC(c3ccco3)n3ncnc3N2)cc1 (stereo not given) ?
HP1b binding inh: inactive; G9a inh: 11µM; JMJD2A Tudor: inactive; PLK1 PBD block: 34µM; BAZ2B inh: inconclusive; Sfp PPTase inh: inactive

What do the screens show for `O=C1NC[C@H](CCCCN2CCN(CCC3CCCCC3)C(=O)C2=O)N(CCc2ccccc2)C1=O`?
PLK1 PBD block: inactive

What do the screens show for `O=C(CC1SC(N2CCCC2)=NC1=O)Nc1ccc(C(=O)NCCOc2ccccc2F)cc1` (stereo not given)?
HP1b binding inh: inactive; G9a inh: inactive; JMJD2A Tudor: inactive; PLK1 PBD block: inactive; BAZ2B inh: inactive

What do the screens show for `CC(C)CC(N)C(=O)NC(C)C(=O)O` (stereo not given)?
Sfp PPTase inh: inactive

What do the screens show for `Cc1ccc(Cn2ncc3c(NCCCN(C)C)ncnc32)cc1`?
HP1b binding inh: inactive; G9a inh: inconclusive; JMJD2A Tudor: inactive; PLK1 PBD block: inactive; BAZ2B inh: inactive; Sfp PPTase inh: inactive

How did COc1ccccc1NC(=O)c1cc(-c2ccc(C)o2)nc2ccccc12 do in these assays?
HP1b binding inh: inactive; G9a inh: 40µM; JMJD2A Tudor: inactive; PLK1 PBD block: inactive; BAZ2B inh: inactive; Sfp PPTase inh: inactive

How did O=C(O)c1cc(-c2ccc(/C=N/N3C(=O)C4C5C=CC(C6CC56)C4C3=O)o2)ccc1Cl (stereo not given) do in these assays?
HP1b binding inh: inactive; G9a inh: 45µM; JMJD2A Tudor: inactive[11.4 µM]; PLK1 PBD block: inactive; BAZ2B inh: 79µM; Sfp PPTase inh: inactive

What do the screens show for `NC(=O)c1nc[nH]c1C(=O)Nc1cccc(C(F)(F)F)c1`?
HP1b binding inh: inactive; G9a inh: inactive[0.501 µM]; JMJD2A Tudor: inactive; PLK1 PBD block: inactive; BAZ2B inh: inconclusive

Results for CCc1nn(CC(=O)NCCc2ccc(Cl)cc2)c(=O)c2cc3ccccc3n12 ?
HP1b binding inh: inactive; G9a inh: inactive; JMJD2A Tudor: inactive; BAZ2B inh: inactive

How did CCOC(=O)C(=O)N1CCC(C(=O)OC)CC1 do in these assays?
HP1b binding inh: inactive; G9a inh: 35µM; JMJD2A Tudor: inactive; PLK1 PBD block: inactive; BAZ2B inh: inactive; Sfp PPTase inh: inactive

Results for COc1ccc(CC(=O)Nc2cc(S(=O)(=O)N3CCOCC3)ccc2N2CCCC2)cc1OC ?
HP1b binding inh: inactive; JMJD2A Tudor: inactive; PLK1 PBD block: inactive

What do the screens show for `CN(C)c1ccc(C=C2C=C(c3ccccc3)OC2=O)cc1`?
PLK1 PBD block: inactive

What do the screens show for `CC(C)(C)C(=O)c1sc(Nc2ccccc2)nc1N`?
HP1b binding inh: inconclusive; G9a inh: 25µM; JMJD2A Tudor: 56µM; PLK1 PBD block: inactive; BAZ2B inh: 50µM; Sfp PPTase inh: inconclusive

Results for COc1cc(C(c2c(C(=O)O)[nH]c3ccccc23)c2c(C(=O)O)[nH]c3ccccc23)ccc1OCc1ccccc1 ?
HP1b binding inh: inconclusive; G9a inh: inactive[0.501 µM]; JMJD2A Tudor: inconclusive; PLK1 PBD block: 8.44µM; BAZ2B inh: inactive; Sfp PPTase inh: inactive

Results for O=C(N/C=C\c1ccccc1)NCc1ccc(Cl)cc1Cl ?
HP1b binding inh: inactive; G9a inh: 25.1µM; JMJD2A Tudor: inactive; PLK1 PBD block: 21.2µM; BAZ2B inh: inactive; Sfp PPTase inh: inactive

How did O=C(NCC1CCCN(Cc2cccc(C(F)(F)F)c2)C1)c1ccc(F)cc1 (stereo not given) do in these assays?
HP1b binding inh: inactive; G9a inh: inactive[12.7 µM]; JMJD2A Tudor: inactive; PLK1 PBD block: inactive; BAZ2B inh: inactive; Sfp PPTase inh: inactive

How did COC(=O)[C@@]12C[C@@H](CC(=O)NCc3ccc(C)o3)C(=O)N(Cc3ccco3)C1=CCC(C)(C)C2 do in these assays?
PLK1 PBD block: inactive

Results for CC(=O)Nc1cccc(NC(=O)CSc2nc(=O)n(CCN3CCOCC3)c3c2CCCC3)c1 ?
HP1b binding inh: inactive; G9a inh: inactive[0.501 µM]; JMJD2A Tudor: inactive; PLK1 PBD block: inactive; BAZ2B inh: inactive

What do the screens show for `Cc1ccccc1S(=O)(=O)Cc1ccc(C(=O)NCc2ccco2)o1`?
HP1b binding inh: inactive; G9a inh: inactive; JMJD2A Tudor: 16µM; PLK1 PBD block: 24µM; BAZ2B inh: inactive; Sfp PPTase inh: inactive

Results for Cc1nc(N2CCOCC2)c2c(C(=O)NCc3ccc(Cl)cc3)c(C)oc2n1 ?
HP1b binding inh: inactive; G9a inh: inactive; JMJD2A Tudor: inactive; BAZ2B inh: inactive

Results for COc1ccc2c(c1)Cc1sc(NC(C)=O)nc1-2 ?
HP1b binding inh: inactive; G9a inh: inactive[12.7 µM]; JMJD2A Tudor: inactive; PLK1 PBD block: inactive; BAZ2B inh: inactive; Sfp PPTase inh: 20µM

What do the screens show for `O=C(CSc1n[nH]c(-c2ccccc2)n1)N1CCN(c2ccc(F)cc2)CC1`?
HP1b binding inh: inactive; G9a inh: inactive; JMJD2A Tudor: inactive; BAZ2B inh: inactive
